About 83,000 compounds went through this panel and 20% of them were active in at least one assay; those are over-represented in the sample as a whole.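 Method: cells in 96-well plates; compound added at one concentration; 48 h incubation; percent growth measured; values under 10 scored active.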 A number with no mark means an inactive call. Active and inactive are the calls of the source.
test system: MDA-MB-468 breast; assay: NCI-60 one-dose screen, 48 h (100 = growth as untreated, 0 = no growth, -100 = all killed); conditions: 10 µM unless noted

SMILES | growth
Nc1n[nH]c2ccc([C@@H]3Nc4c(F)cc5[nH]ncc5c4[C@H]4C5CCC(C5)[C@@H]34)cc12 (stereo not given in full) | -4.88% (active)
COc1ccc(/C=C/C(=O)N2CCC(O)CC2)cc1OC1CCCC1 | 114%
CCOC(=O)c1c(NC(=O)c2ccccc2C(F)(F)F)sc2c1CCC(=O)C2 | 58.6%
COc1nc2ccc(C)cc2cc1-c1nc2c(cnn2-c2ccc(Br)cc2)c(=O)[nH]1 | 29.5%
Cc1ccc(CSC2=C(Cl)CN(c3ccc(Cl)cc3)C2=O)cc1 | 83.4%
COc1ccc(-c2nn(-c3ccc(NC(=O)c4cc(Cl)cc(Cl)c4)cc3)cc2-c2ccncc2)cc1Cl | 70.1%
COc1ccc(C(=O)c2c(N)c(C#N)cn2-c2ccc(Cl)cc2Cl)cc1 | 89.5%
COc1cc2nc(Cl)nc(Nc3ccc(S(=O)(=O)Nc4nccs4)cc3)c2cc1OC | 102%
COc1ccc(C(=O)NNc2nc(Cl)nc(N3CCN(C(c4ccccc4)c4ccccc4)CC3)n2)cc1 | -31.9% (active)
CC(C)OC(=O)[C@H](C)N[P@@](=O)(OC[C@@]1(C)O[C@@H](n2cc(F)c(N)nc2=O)C[C@@H]1O[P@](=O)(N[C@@H](C)C(=O)OC(C)C)Oc1ccccc1)Oc1ccccc1 | 97.9%
CCOC(=O)c1[nH]cc2c1CCc1sc(Nc3ccccn3)nc1-2 | 46.9%
CC(=O)N1N=C(c2ccc(Cl)cc2)CC1c1c(C)nn(-c2ccccc2)c1N(C)Cc1ccccc1 (stereo not given) | 58.9%
COc1ccc([N+](=O)[O-])c(/C=C/C(=O)c2ccccn2)c1 | 74.4%
Cc1ccc(/C=C2/C(=O)N(C)c3ccc(S(=O)(=O)Nc4ccc(C(C)(C)C)cc4)cc32)s1 | 63.1%
CC(=O)OCC1O[C@@H](OC(C)=O)[C@@H](NC(=O)NS(=O)(=O)c2ccccc2)C(OC(C)=O)[C@@H]1OC(C)=O (stereo not given in full) | 107%
O=C1CC(c2cccc(F)c2)c2c(n[nH]c2-c2ccc(Cl)cc2)N1 (stereo not given) | 68.4%
COC(=S)SCN(CSC(=S)OC)c1ccc(Cl)cc1 | 95.1%
Clc1ccc2c(NCCCN3CCN(c4nc(N5CCOCC5)nc5ccccc45)CC3)ccnc2c1 | -74.3% (active)
COc1cccc(Cn2c(-c3nonc3N)nc3ccccc32)c1 | -12.2% (active)
CCCCn1c(-c2ccc(-c3nc(-c4ccc(Cl)cc4)no3)cc2)nc(-c2ccccc2)c1-c1ccccc1 | 106%
CC1(C)CC[C@]2(C(=O)N3CCOCC3)CC[C@]3(C)C(=CC[C@@H]4[C@@]5(C)C/C(=C/c6ccco6)C(=O)C(C)(C)[C@@H]5CC[C@]43C)[C@@H]2C1 | 82.3%
Nc1nc(-c2cnccn2)nn1-c1nc2ccccc2s1 | 102%
Cn1cc(-c2csc(-c3cn(CCCN4CCCCC4)c4ccc(Br)cc34)n2)c2cccnc21 | 15.2%
O=C(NCc1ccc(F)cc1)C1CN(c2ccc(Cl)cc2)N(c2ccc(Cl)cc2)C1=O (stereo not given) | 43.1%
CCCCCCC(C(=O)OCC)(C(=O)OCC)C1CCCCCC1 | 112%
